Reference: PubChem BioAssay (EPA / NIEHS)
“And” between values parts separate entries of the source, which are not always exact repeats. Identical values can stand only once. The source holds several records for some structures; these can differ, active in one and inactive in another. The source made the active and inactive calls. How the source made its calls: active means hit-call score of the fitted dose curve at least 0.9, where 1 is the maximum; inactive means score below 0.9.

Tests used:
[1] = biological target: Bile acid receptor (Homo sapiens) (UniProt Q96RI1); assay: ATG_IR1_CIS: Attagene CIS-FACTORIAL HepG2 Assay for human Nuclear Receptor Subfamily 1 Group H Member 4 (NR1H4), IR1 submotif (AID 2282946); conditions: IR1 reporter transcription, actives raise or lower the signal
Summary of the method: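 Fluorescence of capillary-separated, HpaI-digested RT-PCR reporter products gave IR1-element mRNA induction in HepG2 cells 24 h after dosing. Endogenous transcription factors drove the cis-regulated reporters; activity was fitted bidirectionally against DMSO.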

[2] = ATG_GRE_CIS: Attagene CIS-FACTORIAL HepG2 Assay for human Glucocorticoid Response Elements (GRE) (AID 2282947); conditions: HepG2 GRE cis-reporter, Attagene multiplex mRNA; actives raise or lower the signal
Summary of the method: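 Fluorescence intensity of reporter-specific cDNA fragments, separated by capillary electrophoresis, provides the signal. Constructs carry cis-regulating promoters in transiently transfected HepG2 liver cells; 24 h incubation; fitting is bidirectional against DMSO.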

[3] = ATG_ISRE_CIS: Attagene CIS-FACTORIAL HepG2 Assay for human Interferon Regulatory Factor 1 (IRF1) binding to an Interferon-Stimulated Response Element (ISRE) (AID 2282948); conditions: HepG2 ISRE cis-reporter (Attagene), mRNA transcription readout; actives raise or lower the signal
Summary of the method: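 Read-out: fluorescent RT-PCR products resolved by capillary electrophoresis, reporting endogenous transcription factor activity via ISRE-driven reporter mRNA in transfected HepG2 cells dosed for 24 h; gain or loss fitted relative to DMSO.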

[4] = ATG_M_32_CIS: Attagene CIS-FACTORIAL HepG2 Assay for M32 Transcription Factor (Internal Marker) (AID 2282949); conditions: HepG2 Attagene cis-factorial M32 reporter, mRNA; actives raise or lower the signal;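 further: background control marker of the multiplexed CIS panel rather than a real target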
Summary of the method: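 HepG2 transfectants (cis-regulated reporter transcription units) dosed 24 h. Reporter mRNA by RT-PCR plus CE, analysed as gain or loss relative to DMSO.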

[5] = ATG_M_06_CIS: Attagene CIS-FACTORIAL HepG2 Assay for M06 Transcription Factor (Internal Marker) (AID 2282950); conditions: HepG2 Attagene CIS-FACTORIAL M06 internal marker reporter; actives raise or lower the signal
Summary of the method: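 HepG2 liver cells, 24 h exposure. Reporter transcripts from transfected cis-element constructs quantified by RT-PCR/capillary electrophoresis fluorescence. Bidirectional curve fit against DMSO.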

[6] = biological target: Hypoxia-inducible factor 1-alpha (Homo sapiens) (UniProt Q16665); assay: ATG_HIF1a_CIS: Attagene CIS-FACTORIAL HepG2 Assay for human Hypoxia Inducible Factor 1 (HIF1A) (AID 2282951); conditions: HepG2 Attagene cis-factorial HIF1a reporter transcription; actives raise or lower the signal
Summary of the method: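 Activity is fitted in both directions relative to DMSO. Reporter transcripts are read by RT-PCR, fluorescent primer extension and capillary electrophoresis after 24 h chemical treatment. The cells are HepG2 carrying transiently transfected cis-element-driven reporter units responding to endogenous factors.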

[7] = biological target: Heat shock factor protein 1 (Homo sapiens) (UniProt Q00613); assay: ATG_HSE_CIS: Attagene CIS-FACTORIAL HepG2 Assay for human Heat Shock Transcription Factor 1 (HSE) (AID 2282953); conditions: HepG2 HSE cis-reporter, Attagene RNA transcription; actives raise or lower the signal
Summary of the method: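 Endogenous transcription factor activity captured via cis-promoter reporter units transfected into HepG2; treatment lasted 24 h. Fluorescence intensity of reporter fragments analysed with bidirectional curve fitting, DMSO baseline.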

[8] = ATG_MRE_CIS: Attagene CIS-FACTORIAL HepG2 Assay for human Metal Responsive Element (MRE) (AID 2282954); conditions: HepG2 MRE cis-reporter transcription, Attagene multiplex; actives raise or lower the signal
Summary of the method: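 Measured here is mRNA induction from an MRE cis-element reporter in HepG2 after 24 h, quantified by fluorescence of labelled RT-PCR products on capillary electrophoresis; gain- and loss-of-signal fits use DMSO as baseline.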

[9] = ATG_PBREM_CIS: Attagene CIS-FACTORIAL HepG2 Assay for human Phenobarbital-responsive Enhancer Module (PBREM) (AID 2282955); conditions: HepG2 PBREM cis-reporter, Attagene multiplexed transcription; actives raise or lower the signal
Summary of the method: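 Endogenous transcription factor activity was read from reporter transcripts in transiently transfected human HepG2 liver cells after 24 h dosing. RT-PCR products were fluorescently labelled, HpaI-cut and sized by capillary electrophoresis; activity fitted bidirectionally against DMSO baseline.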

[10] = ATG_PXRE_CIS: Attagene CIS-FACTORIAL HepG2 Assay for human Pregnane X Receptor Element (PXRE) (AID 2282957); conditions: HepG2 Attagene CIS-FACTORIAL PXRE reporter, mRNA; actives raise or lower the signal
Summary of the method: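 Using HepG2 transfected with multiple reporter transcription units, endogenous factor-driven transcription was scored as reporter mRNA after 24 h exposure.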

[11] = ATG_PPRE_CIS: Attagene CIS-FACTORIAL HepG2 Assay for human Peroxisome Proliferator-activated Response Element (PPRE) (AID 2282958); conditions: HepG2 PPRE cis-element reporter, Attagene transcription factor profiling; actives raise or lower the signal
Summary of the method: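 Endogenous PPRE-driven transcription is measured in HepG2 cells carrying transfected multi-reporter constructs. Reporter transcripts are quantified by RT-PCR, HpaI digestion and capillary electrophoresis 24 h after dosing. DMSO baseline, bidirectional fit.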

[12] = ATG_Sox_CIS: Attagene CIS-FACTORIAL HepG2 Assay for human SRY-box transcription factor (SOX) (AID 2282960); conditions: HepG2 Attagene cis-factorial SOX reporter, mRNA; actives raise or lower the signal
Summary of the method: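 Reporter transcripts, measured by RT-PCR and capillary electrophoresis of labelled fragments, report endogenous SOX transcription factor activity. Transiently transfected human HepG2 cells receive chemical for 24 h; changes in either direction are fitted relative to DMSO.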

[13] = ATG_SREBP_CIS: Attagene CIS-FACTORIAL HepG2 Assay for human Sterol Regulatory Element Binding (SREBP) (AID 2282962); conditions: HepG2 Attagene cis-factorial SREBP reporter, mRNA; actives raise or lower the signal
Summary of the method: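 Readout: fluorescent reporter-transcript peaks resolved by capillary electrophoresis after RT-PCR. Cells were human HepG2 carrying transfected cis-promoter reporter constructs, dosed for 24 h. Gain or loss of signal was fitted against DMSO controls.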

[14] = biological target: Signal transducer and activator of transcription 3 (Homo sapiens) (UniProt P40763); assay: ATG_STAT3_CIS: Attagene CIS-FACTORIAL HepG2 Assay for human Signal Transducer and Activator of Transcription 3 (STAT3) (AID 2282963); conditions: HepG2, Attagene cis-factorial STAT3 reporter transcription; actives raise or lower the signal
Summary of the method: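 Fluorescence intensity of 6-FAM-labelled reporter fragments, separated by capillary electrophoresis after RT-PCR, gave the signal. Cells were HepG2 transfected with cis-element reporter units and treated 24 h; fitting was bidirectional relative to DMSO.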

[15] = ATG_TA_CIS: Attagene CIS-FACTORIAL HepG2 Assay for human TA Basal Promoter (AID 2282964); conditions: HepG2 Attagene CIS-factorial TA basal promoter reporter; actives raise or lower the signal
Summary of the method: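 Fluorescence from labelled RT-PCR reporter fragments, separated by capillary electrophoresis, gives the signal. Cells: HepG2 transiently carrying multiple reporter units, 24 h chemical dosing. Gain or loss relative to DMSO.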

[16] = ATG_TCF_b_cat_CIS: Attagene CIS-FACTORIAL HepG2 Assay for human T-Cell-Factor with beta-catenin (TCF/b-cat) (AID 2282965); conditions: HepG2 TCF/beta-catenin cis-reporter transcription, actives raise or lower the signal
Summary of the method: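 Cells of the HepG2 line carry transiently transfected reporter units whose promoters respond to endogenous factors. Twenty-four hours post-dosing, reporter mRNA induction is measured by fluorescent RT-PCR and capillary electrophoresis, with DMSO as baseline.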

[17] = biological target: Paired box protein Pax-6 (Homo sapiens) (UniProt P26367); assay: ATG_Pax6_CIS: Attagene CIS-FACTORIAL HepG2 Assay for human Paired Box 6 (PAX6) (AID 2282956); conditions: HepG2 CIS-FACTORIAL PAX6 reporter transcription, RNA readout; actives raise or lower the signal
Summary of the method: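 Readout: reporter transcript fluorescence after RT-PCR and capillary electrophoresis. Cells: HepG2, transiently transfected with cis-regulated MRTUs. Exposure 24 h. Gain or loss of signal fitted bidirectionally relative to DMSO.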

[18] = ATG_RORE_CIS: Attagene CIS-FACTORIAL HepG2 Assay for human RAR-related Orphan Receptor Element (RORE) (AID 2282959); conditions: HepG2 Attagene cis-factorial RORE reporter, mRNA; actives raise or lower the signal
Summary of the method: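 RORE reporter transcripts reflecting endogenous factor activity were read after 24 h compound exposure of transfected HepG2 cells, using reverse transcription, PCR, fluorescent labelling and capillary electrophoresis sizing. Gain or loss fitted against DMSO.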

[19] = biological target: Transcription factor Sp1 (Homo sapiens) (UniProt P08047); assay: ATG_Sp1_CIS: Attagene CIS-FACTORIAL HepG2 Assay for human Specificity Protein 1 (Sp1) (AID 2282961); conditions: HepG2 Sp1 cis-reporter transcription, actives raise or lower the signal
Summary of the method: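 Read-out is reporter transcript level, measured by RT-PCR and fluorescent capillary electrophoresis after 24 h chemical treatment. System: transiently transfected HepG2 cells reporting endogenous transcription factor activity; gain or loss fitted against DMSO baseline.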

[20] = biological target: Hepatocyte nuclear factor 6 (Homo sapiens) (UniProt Q9UBC0); assay: ATG_HNF6_CIS: Attagene CIS-FACTORIAL HepG2 Assay for human Hepatocyte Nuclear Factor 6 (HNF6) (AID 2282952); conditions: HepG2 Attagene cis-factorial HNF6 reporter transcription; actives raise or lower the signal
Summary of the method: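 Using cis-element reporters in HepG2 liver cells, the assay tracks endogenous factor-driven transcription 24 h post-dosing. Signal comes from 6-FAM-labelled, HpaI-digested RT-PCR fragments, with gain or loss scored against DMSO.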

Measured: AC50

Chain of Hypoxia-inducible factor 1-alpha (Homo sapiens) (Q16665 whole entry, looked up): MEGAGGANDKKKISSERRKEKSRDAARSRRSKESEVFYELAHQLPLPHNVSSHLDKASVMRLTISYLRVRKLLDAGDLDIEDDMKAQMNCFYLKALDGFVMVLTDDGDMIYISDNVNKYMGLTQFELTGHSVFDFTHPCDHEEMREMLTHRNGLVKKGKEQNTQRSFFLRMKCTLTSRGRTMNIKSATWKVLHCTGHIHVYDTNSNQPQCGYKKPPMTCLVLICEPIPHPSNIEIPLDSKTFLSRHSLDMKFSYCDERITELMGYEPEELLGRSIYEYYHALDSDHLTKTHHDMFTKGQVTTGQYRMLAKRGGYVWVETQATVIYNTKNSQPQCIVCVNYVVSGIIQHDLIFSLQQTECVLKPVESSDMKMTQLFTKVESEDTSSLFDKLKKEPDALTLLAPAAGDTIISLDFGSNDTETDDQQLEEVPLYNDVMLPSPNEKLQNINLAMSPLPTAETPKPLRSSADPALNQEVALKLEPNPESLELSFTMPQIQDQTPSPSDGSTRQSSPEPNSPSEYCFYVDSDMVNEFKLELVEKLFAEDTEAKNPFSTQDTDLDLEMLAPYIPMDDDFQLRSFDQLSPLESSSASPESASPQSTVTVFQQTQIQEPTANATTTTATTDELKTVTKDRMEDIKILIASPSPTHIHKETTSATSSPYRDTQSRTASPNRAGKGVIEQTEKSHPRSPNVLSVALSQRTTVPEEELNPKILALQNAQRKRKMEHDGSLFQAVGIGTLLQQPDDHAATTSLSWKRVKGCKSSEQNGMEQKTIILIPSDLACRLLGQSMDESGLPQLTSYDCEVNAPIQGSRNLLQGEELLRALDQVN
Chain of Signal transducer and activator of transcription 3 (Homo sapiens) (P40763 whole entry, looked up, the tested form may be a part): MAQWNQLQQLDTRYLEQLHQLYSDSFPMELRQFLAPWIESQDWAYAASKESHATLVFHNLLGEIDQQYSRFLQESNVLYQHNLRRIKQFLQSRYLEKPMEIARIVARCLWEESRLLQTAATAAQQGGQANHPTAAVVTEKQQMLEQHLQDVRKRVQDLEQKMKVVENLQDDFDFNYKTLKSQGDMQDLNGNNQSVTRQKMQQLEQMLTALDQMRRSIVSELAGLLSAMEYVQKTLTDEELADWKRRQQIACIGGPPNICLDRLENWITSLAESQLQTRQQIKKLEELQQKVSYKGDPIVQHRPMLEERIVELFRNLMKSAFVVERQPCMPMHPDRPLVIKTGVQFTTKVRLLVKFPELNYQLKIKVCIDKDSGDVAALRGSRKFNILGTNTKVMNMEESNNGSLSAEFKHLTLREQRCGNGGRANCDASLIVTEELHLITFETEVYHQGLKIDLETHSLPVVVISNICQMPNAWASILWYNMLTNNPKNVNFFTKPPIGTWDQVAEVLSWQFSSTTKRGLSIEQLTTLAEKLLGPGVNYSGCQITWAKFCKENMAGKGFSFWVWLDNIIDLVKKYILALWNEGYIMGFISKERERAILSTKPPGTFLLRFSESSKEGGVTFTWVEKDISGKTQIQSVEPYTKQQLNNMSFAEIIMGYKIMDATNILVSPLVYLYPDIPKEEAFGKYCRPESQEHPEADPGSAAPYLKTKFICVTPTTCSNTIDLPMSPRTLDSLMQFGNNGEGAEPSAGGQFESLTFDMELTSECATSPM
Chain of Bile acid receptor (Homo sapiens) (Q96RI1 whole entry, looked up): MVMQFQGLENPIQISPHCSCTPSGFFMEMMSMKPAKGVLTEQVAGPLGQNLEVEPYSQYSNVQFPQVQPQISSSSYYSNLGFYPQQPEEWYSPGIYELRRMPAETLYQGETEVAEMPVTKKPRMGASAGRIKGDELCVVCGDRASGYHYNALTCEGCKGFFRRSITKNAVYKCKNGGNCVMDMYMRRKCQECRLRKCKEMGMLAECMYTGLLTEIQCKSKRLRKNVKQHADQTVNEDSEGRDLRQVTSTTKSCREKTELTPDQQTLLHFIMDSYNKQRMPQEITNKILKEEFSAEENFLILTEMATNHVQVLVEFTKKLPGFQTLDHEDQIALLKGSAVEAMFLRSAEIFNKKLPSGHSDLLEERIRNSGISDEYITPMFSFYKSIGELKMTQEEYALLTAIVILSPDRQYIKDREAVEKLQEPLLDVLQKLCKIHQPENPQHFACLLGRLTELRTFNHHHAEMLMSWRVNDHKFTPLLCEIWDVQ
Chain of Paired box protein Pax-6 (Homo sapiens) (P26367 whole entry, looked up): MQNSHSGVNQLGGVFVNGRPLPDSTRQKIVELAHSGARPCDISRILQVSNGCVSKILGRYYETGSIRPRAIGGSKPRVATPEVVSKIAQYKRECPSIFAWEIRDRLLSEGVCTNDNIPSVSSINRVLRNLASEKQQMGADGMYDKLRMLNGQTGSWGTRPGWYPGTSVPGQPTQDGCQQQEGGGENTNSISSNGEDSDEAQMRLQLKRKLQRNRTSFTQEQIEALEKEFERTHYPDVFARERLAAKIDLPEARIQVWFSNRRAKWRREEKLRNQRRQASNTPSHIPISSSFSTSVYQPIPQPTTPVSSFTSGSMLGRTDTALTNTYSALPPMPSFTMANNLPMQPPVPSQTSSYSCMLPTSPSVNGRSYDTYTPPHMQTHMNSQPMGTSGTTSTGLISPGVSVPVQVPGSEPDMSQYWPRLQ
Chain of Heat shock factor protein 1 (Homo sapiens) (Q00613 whole entry, looked up, the tested form may be a part): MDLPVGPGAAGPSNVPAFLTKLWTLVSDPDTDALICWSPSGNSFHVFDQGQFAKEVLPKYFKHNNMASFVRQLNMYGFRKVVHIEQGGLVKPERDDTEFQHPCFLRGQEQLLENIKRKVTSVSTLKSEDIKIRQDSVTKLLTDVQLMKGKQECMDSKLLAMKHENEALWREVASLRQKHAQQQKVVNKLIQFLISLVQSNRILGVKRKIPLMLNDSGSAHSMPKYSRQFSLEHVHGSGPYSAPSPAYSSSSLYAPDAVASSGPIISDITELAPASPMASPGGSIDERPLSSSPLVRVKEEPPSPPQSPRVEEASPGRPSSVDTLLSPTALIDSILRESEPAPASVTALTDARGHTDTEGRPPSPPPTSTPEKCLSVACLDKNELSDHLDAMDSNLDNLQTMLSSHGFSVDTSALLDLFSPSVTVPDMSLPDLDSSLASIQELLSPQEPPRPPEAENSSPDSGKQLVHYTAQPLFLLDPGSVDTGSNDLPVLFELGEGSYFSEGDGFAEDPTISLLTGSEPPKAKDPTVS
Chain of Transcription factor Sp1 (Homo sapiens) (P08047 whole entry, looked up): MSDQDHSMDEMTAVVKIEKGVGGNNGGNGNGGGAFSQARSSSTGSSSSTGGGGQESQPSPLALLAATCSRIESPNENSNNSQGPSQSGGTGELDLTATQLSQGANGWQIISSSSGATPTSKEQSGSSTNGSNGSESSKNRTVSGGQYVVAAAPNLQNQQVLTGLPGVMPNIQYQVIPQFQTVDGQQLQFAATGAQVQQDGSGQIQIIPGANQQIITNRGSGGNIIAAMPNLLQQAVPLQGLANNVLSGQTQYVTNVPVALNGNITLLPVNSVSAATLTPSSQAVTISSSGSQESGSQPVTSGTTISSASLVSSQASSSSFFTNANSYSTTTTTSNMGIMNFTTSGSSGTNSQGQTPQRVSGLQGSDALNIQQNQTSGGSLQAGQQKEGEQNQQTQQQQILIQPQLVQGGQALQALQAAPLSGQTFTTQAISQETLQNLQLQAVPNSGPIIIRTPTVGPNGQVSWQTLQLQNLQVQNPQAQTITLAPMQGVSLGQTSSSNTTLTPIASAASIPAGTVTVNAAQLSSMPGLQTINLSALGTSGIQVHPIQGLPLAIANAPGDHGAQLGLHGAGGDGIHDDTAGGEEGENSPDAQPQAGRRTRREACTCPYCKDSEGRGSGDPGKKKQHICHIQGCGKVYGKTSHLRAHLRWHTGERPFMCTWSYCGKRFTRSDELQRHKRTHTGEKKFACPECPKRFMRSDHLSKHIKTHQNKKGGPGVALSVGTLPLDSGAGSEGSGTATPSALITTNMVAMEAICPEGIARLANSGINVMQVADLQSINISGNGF
Chain of Hepatocyte nuclear factor 6 (Homo sapiens) (Q9UBC0 whole entry, looked up, the tested form may be a part): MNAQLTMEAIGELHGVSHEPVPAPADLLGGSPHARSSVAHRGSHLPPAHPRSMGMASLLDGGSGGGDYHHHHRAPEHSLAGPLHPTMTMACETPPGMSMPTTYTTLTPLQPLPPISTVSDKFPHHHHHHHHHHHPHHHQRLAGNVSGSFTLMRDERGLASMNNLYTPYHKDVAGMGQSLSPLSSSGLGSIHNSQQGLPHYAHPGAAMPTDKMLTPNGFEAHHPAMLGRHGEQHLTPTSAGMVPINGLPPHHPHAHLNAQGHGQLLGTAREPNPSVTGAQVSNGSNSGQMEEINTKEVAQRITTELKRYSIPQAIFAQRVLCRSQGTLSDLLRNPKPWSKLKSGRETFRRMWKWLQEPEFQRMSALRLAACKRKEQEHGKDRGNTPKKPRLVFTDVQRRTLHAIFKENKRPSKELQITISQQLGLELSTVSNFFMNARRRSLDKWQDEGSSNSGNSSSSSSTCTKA

CNC(=O)Oc1cccc2c1OC(C)(C)O2
inactive: [1] | [2] | [3] | [4] | [5] | [6] | [7] | [9] | [12] | [13] | [14] | [15] | [16]
active: [8] 67.7 µM | [10] 40.2 µM | [11] 50 µM

CCCSP(=O)(OCC)Oc1ccc(Br)cc1Cl (stereo not drawn)
inactive: [1] | [3] | [4] | [5] | [6] | [8] | [9] | [17] | [11] | [18] | [12] | [19] | [14] | [15] | [16]
active: [10] 3.04 µM | [13] 1.31 µM

CN1COCN(Cc2cnc(Cl)s2)C1=N[N+](=O)[O-]
active: [10] 50 µM
inactive: [1] | [2] | [3] | [4] | [5] | [6] | [7] | [8] | [17] | [11] | [18] | [12] | [13] | [14] | [15] | [16]

CCCCOC(=O)c1ccccc1C(=O)O
inactive: [1] | [3] | [4] | [5] | [6] | [20] | [8] | [9] | [17] | [10] | [11] | [18] | [12] | [19] | [13] | [14] | [15] | [16]

O=[N+]([O-])c1cc(C(F)(F)F)c(Cl)c([N+](=O)[O-])c1Nc1ncc(C(F)(F)F)cc1Cl
active: [1] 12.9 µM | [2] 20.3 µM | [3] 16.6 µM | [4] 18.1 µM | [10] 2.84 µM and 1.27 µM | [11] 14.6 µM | [14] 19.1 µM | [15] 15.4 µM | [16] 16.1 µM
inactive: [1] | [2] | [3] | [4] | [5] | [6] | [7] | [8] | [9] | [11] | [18] | [12] | [13] | [14] | [15] | [16]

Nc1nc(N)nc(NC2CC2)n1
inactive: [1] | [2] | [3] | [4] | [5] | [6] | [20] | [8] | [10] | [18] | [12] | [13] | [14] | [15] | [16]
